# Screens (PubChem BioAssay)
# Shown is part of a subset that was picked to be rich in hits.
# Cruzain inh Det: inhibitors of Trypanosoma cruzi cruzain with detergent; P25779; purified cruzain, Z-FR-AMC fluorescence, 0.01% Triton; Potency, µM, usual class: inhibitors; hit rate 0.43% among 200,000; AID 1478; further: nearly all actives have a fitted effect of over 40% in size
# Target sequence (P25779 123-467 limits assumed): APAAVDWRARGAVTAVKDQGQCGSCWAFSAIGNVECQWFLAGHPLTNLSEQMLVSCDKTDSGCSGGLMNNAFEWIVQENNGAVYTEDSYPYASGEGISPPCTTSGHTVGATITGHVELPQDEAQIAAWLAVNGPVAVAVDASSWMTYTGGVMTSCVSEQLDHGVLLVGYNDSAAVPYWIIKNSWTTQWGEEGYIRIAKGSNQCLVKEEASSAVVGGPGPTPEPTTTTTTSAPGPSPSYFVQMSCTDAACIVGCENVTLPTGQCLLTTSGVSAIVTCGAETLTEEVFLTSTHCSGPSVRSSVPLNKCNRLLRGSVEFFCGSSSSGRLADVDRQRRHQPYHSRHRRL
#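 Steps: dispense cruzain (1.5 nM final) in acetate buffer pH 5.5 with DTT and 0.01% Triton X-100; pin-transfer compounds; incubate 15 min RT; add Z-FR-AMC (2 uM final); read fluorescence every 30 s, using the 60 s intensity change.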
# FBPA Giardia inh: inhibitors of Giardia lamblia fructose-1,6-bisphosphate aldolase; A8B2U2; purified Giardia FBPA; Potency, µM (titrated, usually from 59.6 µM), most hits filed as inhibitors; hit rate 0.71% among 290,000; AID 2451; further: nearly all actives have a fitted effect of over 55% in size
# Target sequence (A8B2U2 whole entry, looked up): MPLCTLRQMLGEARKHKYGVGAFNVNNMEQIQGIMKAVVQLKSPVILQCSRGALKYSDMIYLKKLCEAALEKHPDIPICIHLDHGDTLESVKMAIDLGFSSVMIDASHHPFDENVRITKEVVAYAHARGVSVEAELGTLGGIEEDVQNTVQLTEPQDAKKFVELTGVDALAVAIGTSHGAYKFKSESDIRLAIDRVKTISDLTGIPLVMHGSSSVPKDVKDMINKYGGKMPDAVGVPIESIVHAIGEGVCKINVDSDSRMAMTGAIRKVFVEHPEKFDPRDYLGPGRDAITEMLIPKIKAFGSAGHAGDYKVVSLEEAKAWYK
#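 40 nM FBPA preincubated 10 min at RT with compound (up to 57.5 uM final), then substrate plus GAPDH/TPI/NAD/arsenate coupling and diaphorase/resazurin added. Fluorescence read after 20 min at RT, 525/598 nm.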
# Cruzain noTriton: cruzain (T. cruzi) inhibition without detergent; hit rate 2.3% among 200,000; Potency, µM, actives largely listed as inhibitors; P25779; purified cruzain, Z-FR-AMC fluorescence, no detergent; further: nearly all actives have a fitted effect of over 40% in size
#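 Purified cruzain at 1.5 nM, pre-incubated 15 min with compound at room temperature in 100 mM sodium acetate pH 5.5, 5 mM DTT, 0.00005% Triton X-100. Reaction started with 2 uM Z-FR-AMC; AMC fluorescence increase over 60 s gives rate.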
# Hits are given with their value; – = inactive; ? = inconclusive; · = not tested or not shown; ! = not active in a repeat; [ ] = remark or other dose. The call rests on the fitted dose curve; in most records, active means well fitted curve in the direction sought with a large enough effect; inconclusive means small, poorly fitted or top-dose-only effect, or another doubt; inactive means no such curve, though single readings can be large; an effect the other way counts as inactive or inconclusive.
SMILES,Cruzain inh Det,FBPA Giardia inh,Cruzain noTriton
CC(=O)c1c(C)[nH]c(C(=O)COC(=O)CCSc2ccccc2)c1C,16µM,–,?
Cc1cc(NC(=O)CCSc2nc(-c3ccco3)cc(C(F)(F)F)n2)no1,–,–,–
O=C(c1ccc2c(c1)OCCO2)N(Cc1cccnc1)c1nc2c(F)cccc2s1,–,·,–
COc1ccc(C(=O)CCN2CCCC(C)C2)cc1 (stereo not drawn),·,–,·
COC/C=C/C1=CC2=CC(=O)C(C)(OC(=O)c3cnc4ccccc4n3)C(=O)C2=CN1c1cccc(C#N)c1 (stereo not drawn),·,–[12.9 µM],·
O=C(CSc1ccc(-c2ccco2)nn1)N1CCCCC1,·,12.6µM,·
Cc1cc(C(=O)CSc2nnc(N)s2)c(C)n1CCc1ccc(F)cc1,–,–,16µM
CCS(=O)(=O)c1ncc(N(Cc2cccc(F)c2)Cc2ccco2)c(C(=O)Nc2ccccc2Cl)n1,–,·,–
COc1ccc(C2CC(c3ccccc3)=NN2C(=O)COC(=O)C2CC2)cc1 (stereo not drawn),–,–,–
O=C(O)CNC(=O)c1ccc([N+](=O)[O-])cc1,–,·,?
COc1ccc(C2CC(c3ccccc3)=NN2C(=O)COC(=O)c2cccnc2Cl)cc1 (stereo not drawn),–,–,–
CSCC[C@H](N)C(=O)N[C@@H](CO)C(=O)N[C@@H](CCCN=C(N)N)C(=O)N1CCC[C@H]1C(=O)N[C@@H](C)C(=O)N[C@@H](CS)C(=O)N1CCC[C@H]1C(=O)N[C@@H](CC(N)=O)C(=O)N[C@@H](CC(=O)O)C(=O)N[C@@H](CCCCN)C(=O)N[C@@H](Cc1ccc(O)cc1)C(=O)N[C@@H](CCC(=O)O)C(=O)O,·,–,·
Cc1cc2nc3c(=O)[nH]c(=O)[nH]c3nc2c([N+](=O)[O-])c1N,·,5µM,·
COC(=O)C1=C(C(=O)OC)[C@@H]2N(C)c3ccc(OC)cc3[C@@]23C[C@@H](C(=O)OC)N(S(=O)(=O)c2c(C)noc2C)C3=N1,·,–[12.9 µM],·
CCCn1cc(S(=O)(=O)c2ccc(CC)cc2)c(=O)c2ccccc21,–,·,–
NCCS,–,15.8µM!,–
CC(=O)OCCCNc1cc(SCc2ccco2)c2nonc2c1[N+](=O)[O-],–,–,–
Cc1ccccc1-n1nc(C(=O)c2cccs2)cc(-c2nc3ccccc3[nH]2)c1=N,–,?,25µM
CN1/C(=C\C=N\NC(=O)c2cccnc2)C(C)(C)c2ccccc21,·,–,·
N[C@@H](COC(c1cccc(F)c1)c1ccccc1OCc1ccccc1)C(=O)O (stereo partly drawn),·,–,·
COc1ccc2oc(-c3ccc(O)cc3)cc(=O)c2c1,–,–,?
Cc1csc(NC(=O)CCCc2cccs2)n1,·,–,·
COc1cc(NC(=O)C2CCN(S(=O)(=O)c3c(C)noc3/C=C/c3c(C)cc(C)cc3C)CC2)cc(OC)c1,–,·,–
O=C1OCCN1C(=O)[C@H]1[C@H](c2ccccc2)C(c2ccc(F)cc2)=NN1c1ccc(Br)cc1,–,–,20µM
COCCCn1c(=O)c2sccc2n2c(CCCC(=O)Nc3cc(C)cc(C)c3)nnc12,–,·,–
SMILES,Cruzain inh Det,FBPA Giardia inh,Cruzain noTriton
COc1ccc([C@@H]2CC(=O)c3c(O)cc(O[C@@H]4O[C@H](CO[C@@H]5O[C@@H](C)[C@H](O)[C@@H](O)[C@H]5O)[C@@H](O)[C@H](O)[C@H]4O)cc3O2)cc1,·,–,·
O=C(NCc1ccc(F)cc1)c1ccc(NC(=O)N2CC3CCCN3c3ccccc32)cc1 (stereo not drawn),–,·,?
COc1ccc(CCNc2oc(/C=C/c3ccc(OC)c(OC)c3)nc2C#N)cc1,–,·,16µM
CSc1ccc(/C=c2\s/c(=C\C(=O)C(C)(C)C)n(CC(=O)NCCC3=CCCCC3)c2=O)cc1,–,–,3.2µM
CCCCN(C)S(=O)(=O)c1ccc(C(=O)Nc2nnc(CSC)o2)cc1,–,?,–
COC(=O)c1cccc(C23CC4(C2)[C@H](CN(Cc2ccc(C(F)(F)F)cc2)[C@@H]4c2ccccc2)C3c2ccccc2)c1 (stereo partly drawn),–,–,–
CCOC(=O)CN1C(=O)N[C@@H](c2cccc(C(F)(F)F)c2)[C@H](C(=O)OC)[C@H]1C,·,–[12.9 µM],·
CN1/C(=C\C=N\NC(=O)c2ccc(O)cc2)C(C)(C)c2ccccc21,?,–,20µM
Cc1cccc(CS(=O)(=O)c2nnc([C@H](Cc3ccccc3)NC(=O)OC(C)(C)C)o2)c1,16µM,–,16µM
CC1(C)O[C@H]2[C@@H](O1)[C@@H](C(=O)Nc1ccccc1C(F)(F)F)O[C@@H]1OC(C)(C)O[C@@H]12,–,·,–
Cc1ccc(C)c(NC(=O)CSc2ncc(S(=O)(=O)c3ccc(C)c(Cl)c3)c(=O)[nH]2)c1,–,·,–
O=C(N/N=C\c1cn(-c2ccccc2)nc1-c1ccccc1)c1ccc(Br)o1,–,–,25.1µM
CCOC(=O)c1[nH]c(C)c(CCC(=O)Nc2ccc(Br)c(C)c2)c1C,–,·,–
CC(CC(=O)O)(CC(=O)O)c1ccccc1,–,·,–
CCCCc1ccc(-c2ccc(Br)cc2)nc1,–,–,–
CSCC[C@H](NC(=O)[C@H](CC(C)C)NC(=O)[C@H](Cc1c[nH]c2ccccc12)NC(=O)[C@H](CCC(N)=O)NC(=O)[C@@H](NC(=O)[C@H](Cc1ccccc1)NC(=O)[C@H](CC(=O)O)NC(=O)[C@H](CCC(N)=O)NC(=O)[C@H](C)NC(=O)[C@H](CCCNC(=N)N)NC(=O)[C@H](CCCNC(=N)N)NC(=O)[C@H](CO)NC(=O)[C@H](CC(=O)O)NC(=O)[C@H](CC(C)C)NC(=O)[C@H](Cc1ccc(O)cc1)NC(=O)[C@H](CCCCN)NC(=O)[C@H](CO)NC(=O)[C@H](Cc1ccc(O)cc1)NC(=O)[C@H](CC(=O)O)NC(=O)[C@H](CO)NC(=O)[C@@H](NC(=O)[C@H](Cc1ccccc1)NC(=O)[C@@H](NC(=O)CNC(=O)[C@H](CCC(N)=O)NC(=O)[C@H](CO)NC(=O)[C@@H](N)Cc1cnc[nH]1)[C@@H](C)O)[C@@H](C)O)C(C)C)C(=O)N[C@@H](CC(N)=O)C(=O)N[C@H](C(=O)O)[C@@H](C)O,·,–,·
CN(CC(=O)O)Cc1c[nH]c2ccccc12,–,·,–
O=C1C2C(c3ccccc3)(C(=O)N1c1ccc(Cl)cc1)C2(c1ccccc1)c1ccccc1 (stereo not drawn),–,–,25.1µM
Cc1cccc2cc(CN(Cc3cccs3)Cc3nnnn3Cc3ccccc3)c(=O)[nH]c12,–,–,–
COC(=O)C1CN(C#N)N(c2ccc(Cl)cc2)C12c1ccccc1-c1ccccc12 (stereo not drawn),–,–,25µM
C[N+](C)(C)CCC(=O)c1cccc2ccccc12,14.1µM,–,10µM
O=C(CN1C(=O)COc2ccc(S(=O)(=O)N3CCCCCC3)cc21)Nc1cccc(Cl)c1,–,·,–
CCOc1ccc2c(c1)nc(SCC(=O)c1cccs1)n2C,–,–,–
COc1ccc(NC(=O)COC(=O)C(CC(C)C)N2C(=O)C3CC=CCC3C2=O)cc1Cl (stereo not drawn),7.1µM,–,10µM
Cc1ccc(C(=O)C(OC(=O)CNS(=O)(=O)c2ccccc2)c2ccccc2)cc1 (stereo not drawn),?,·,32µM
SMILES,Cruzain inh Det,FBPA Giardia inh,Cruzain noTriton
Cc1cc(C(=O)CSc2nnc(N)s2)c(C)n1CCc1ccc(Cl)cc1,–,–,?
COc1ccc(C2CC(c3ccccc3)=NN2C(=O)COC(=O)c2cccnc2)cc1 (stereo not drawn),–,–,16µM
CCOC(=O)c1cnn(-c2cccc(F)c2)c1C1CCNCC1,–,·,–
Fc1ccc2nc(Nc3nc4cc5c(cc4s3)OCO5)sc2c1,–,–,?
N#Cc1ccc(N/N=C/c2cn(-c3ccccc3)nc2-c2ccccc2)c([N+](=O)[O-])c1,–,–,5.01µM
CC(C)(C)NC(=O)C(Cc1ccccc1)NS(=O)(=O)c1cccc2nsnc12 (stereo not drawn),–,–,–
CCCC/C=C/C(NC(=O)c1ccccc1)c1ccccc1 (stereo not drawn),–,–,–
Cc1cc(C)nc(Nc2ccc(N3CCCC3)cc2)n1,–,–,32µM
CCCSc1nc2c(c(=O)[nH]c(=O)n2C)n1Cc1ccc(C)cc1,–,–,–
Cc1cccc(C2C=C(c3ccc(C)c(C)c3)Nc3nnnn32)c1 (stereo not drawn),–,·,–
COc1ccccc1NS(=O)(=O)c1ccc(C)c(NC(=O)c2ccc(S(=O)(=O)N3CCCCCC3)cc2)c1,–,–,32µM
Cc1ccc(NC(=O)c2ccc(F)c(S(=O)(=O)NCCc3ccccc3)c2)cc1F,–,·,–
NC(N)=Nc1nc(CSCC/C(N)=N/S(N)(=O)=O)cs1,–,–,10µM!
CCn1c(=O)c2c(nc3n2CCN3c2ccc(OC)cc2)n(C)c1=O,–,·,–
CN=C1C([N+](=O)[O-])=CC=C2C1=NC1(CCCCC1)N2O,–,5µM,–
